Among the data in PubChem BioAssay (Tox21) are Potency and max response values, retold here.

Structures are written as SMILES. Values joined by “and” are separate entries in the source; they are usually repeats but may differ in a detail not shown here. Equal entries are not always repeated. Inconclusive results are not listed. A number with no mark means an inactive call. Active and inactive are the calls of the source. The call rests on the fitted dose curve; in most records, active means well fitted curve in the direction sought with a large enough effect in the repeat runs; inconclusive means weak or mixed curves; inactive means no such curve, though single readings can be large; an effect the other way counts as inactive or inconclusive.

Test [1] in a line: A CellTox Green Cytotoxicity Assay to monitor cytotoxicity in HEK293 cells - 40 hour (AID 1224871). Further: nearly all actives have a fitted effect of over 45% in size. Further: potency means the concentration at half of the fitted maximal effect. Put shortly:
(§1)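 Nonlytic real-time cytotoxicity: HEK293 + CellTox Green reagent plated, 5 h preincubation, pintool compound addition (23 nL in DMSO), 37 C for 40 h, fluorescence measured at successive time points.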

The nature of test [2]: qHTS RealTime-Glo MT Cell Viability Assay in HEK293 cells - 16 hour (AID 1224872). Further: nearly all actives have a fitted effect of over 50% in size. Further: potency means the concentration at half of the fitted maximal effect. An outline of the steps:
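Tox21 10K qHTS, HEK293, 600 cells/well, RealTime-Glo reagent co-dispensed with cells; 5 h preincubation, compound by pintool, 37 C, luminescence at 0–40 h.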

A short description of test [3]: qHTS RealTime-Glo MT Cell Viability Assay in HepG2 cells - 8 hour (AID 1224873). Further: nearly all actives have a fitted effect of over 55% in size. Put shortly:
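HepG2 cells (600/well) mixed with RealTime-Glo MT reagent, settled 5 h at 37 C/5% CO2 before compound addition. Nonlytic NanoLuc luminescence from viable-cell prosubstrate reduction read repeatedly during 40 h treatment at 37 C.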

Test [4] in a line: qHTS RealTime-Glo MT Cell Viability Assay in HEK293 cells - 40 hour (AID 1224874). Further: nearly all actives have a fitted effect of over 50% in size. Further: potency means the concentration at half of the fitted maximal effect. The note with it: RealTime-Glo luminescence; max response: active compounds read low. An outline of the steps:
(§2)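 Cells were seeded together with NanoLuc luciferase and a prosubstrate that viable cells reduce to a luciferase substrate. After a 5 h incubation at 37 C/5% CO2, compounds were added and luminescence was measured repeatedly during 40 h of treatment.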

Test [5] in a line: A CellTox Green Cytotoxicity Assay to monitor cytotoxicity in HEK293 cells - 24 hour (AID 1224875). Further: nearly all actives have a fitted effect of over 45% in size. Further: potency means the concentration at half of the fitted maximal effect. Put shortly:
as §1

Test [6] is described as follows: qHTS RealTime-Glo MT Cell Viability Assay in HepG2 cells - 32 hour (AID 1224877). Further: nearly all actives have a fitted effect of over 55% in size. Put shortly:
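Cells + NanoLuc/prosubstrate dispensed (600 cells/well) → 5 h at 37 C/5% CO2 → compounds in DMSO transferred → 40 h incubation at 37 C, luminescence read at 0, 8, 16, 24, 32, 40 h.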

Test [7] is described as follows: qHTS RealTime-Glo MT Cell Viability Assay in HEK293 cells - 0 hour (AID 1224880). Further: top concentration of the series differs between compounds; nearly all actives have a fitted effect of over 45% in size. Put shortly: as §2
A short description of test [8]: A CellTox Green Cytotoxicity Assay to monitor cytotoxicity in HepG2 cells - 16 hour (AID 1224876). Further: nearly all actives have a fitted effect of over 45% in size. Further: potency means the concentration at half of the fitted maximal effect. Put shortly: (§3)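 Read-out is fluorescence of a cyanine dye excluded from live cells that stains DNA of dead HepG2 cells, with signal proportional to cytotoxicity. Plates were read at 0, 8, 16, 24, 32 and 40 h after compound addition.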
Test [9] can be described thus: A CellTox Green Cytotoxicity Assay to monitor cytotoxicity in HepG2 cells - 24 hour (AID 1224878). Further: nearly all actives have a fitted effect of over 45% in size. Further: potency means the concentration at half of the fitted maximal effect. An outline of the steps: as §3
Test [10] in a line: A CellTox Green Cytotoxicity Assay to monitor cytotoxicity in HepG2 cells - 40 hour (AID 1224879). Further: nearly all actives have a fitted effect of over 40% in size. Further: potency means the concentration at half of the fitted maximal effect. An outline of the steps:
as §3
On the % scale 0 is the no-effect control and ±100 the full control effect.

Consider `CCCC(=O)OC(C)(C)Cc1ccccc1`, for which the Potency in test [1] was 24.5 µM (active). In addition, the Potency entry in [2], in test [3], in test [5], in test [6] and in test [7] was “inactive” each time. In addition, in [4], the max response was -22.8%.

Take `Cc1ccc(N/N=c2\c(=O)cc/c(=N\Nc3ccc(S(=O)(=O)O)cc3)c2=O)c(C)c1`: the Potency entry in test [1], in test [2], in test [3], in test [5], in [8] and in test [6] was “inactive” in each case. Further, the Potency result in test [9], in [10] and in test [7] was “inactive” each time. Also, the max response in [4] is 1.45%.

For the compound `CC/C=C\CCCCCO`, the Potency result in test [1], in test [2], in test [3], in [5], in [8] and in test [6] was “inactive” throughout. For the same compound, in test [7], the Potency result was “inactive”. For the same compound, in test [4], the max response is 9.87%.

With `Cc1c(C)c2c(c(C)c1O)CC[C@@](C)(CCC[C@H](C)CCC[C@H](C)CCCC(C)C)O2`, the Potency entry in test [1], in test [2], in test [3], in test [5], in test [8] and in test [6] was “inactive” in each case. For the same compound, the Potency result in [9], in test [10] and in [7] was “inactive” each time. Besides, the max response in test [4] is -14.1%.

On to `CCN(CC)c1ccc2c(-c3ccc(S(=O)(=O)O)cc3S(=O)(=O)[O-])c3ccc(=[N+](CC)CC)cc-3oc2c1`, for which the Potency entry in test [1], in test [2], in test [3], in [5], in test [8] and in [6] was “inactive” each time. In addition, the Potency result in test [9], in test [10] and in test [7] was “inactive” throughout. In addition, the max response in test [4] is -15.9%.

Consider `Cc1cccc2cccnc12`, for which the Potency entry in test [1], in test [2], in test [3], in test [5], in test [8] and in test [6] was “inactive” each time. Besides, the Potency entry in test [9], in [10] and in test [7] was “inactive” each time. The max response in [4] is 0.538%.

`CC(C)CCOC(=O)/C=C/c1ccccc1`: the Potency result in test [1], in [2], in test [3], in [5], in [8] and in test [6] was “inactive” each time. Also, the Potency entry in test [9], in [10] and in test [7] was “inactive” each time. The max response in [4] is -4.61%.

For the compound `CCC(=O)OC(=O)CC`, the Potency result in test [1], in test [2], in [3], in test [5], in [8] and in test [6] was “inactive” in each case. The Potency result in [9], in test [10] and in [7] was “inactive” in each case. Moreover, the max response in [4] is 0.495%.

In the case of `CCCCOC(=O)CC`, the Potency result in [1], in test [2], in [3], in [5], in [6] and in test [7] was “inactive” throughout. The max response in test [4] was 2.07%.

As for `CCCC(=O)OCCc1ccccc1`, the Potency in test [1] is 49 µM (active); in [5], 43.6 µM (active); in test [8], 43.6 µM (active); in test [9], 43.6 µM (active); in [10] it was 49 µM (active). Also, the Potency result in test [2], in test [3], in [6] and in test [7] was “inactive” in each case. In addition, in [4], the max response was 5.68%.

On to `CCC(COC(=O)CCS)(COC(=O)CCS)COC(=O)CCS`, for which the Potency result in [1], in test [2], in [3], in [5], in test [8] and in test [6] was “inactive” throughout. In addition, the Potency result in test [9], in test [10] and in test [7] was “inactive” throughout. Moreover, in test [4], the max response was 0.669%.

For the compound `CCN1C(=O)c2ccccc2C1Nc1ccc(OCCN2CCCCC2)cc1` (stereo unspecified), the Potency entry in [1], in test [3], in test [5], in test [8], in [6] and in test [9] was “inactive” throughout. For the same compound, the Potency entry in test [10] and in test [7] was “inactive” each time. The Potency in test [2] and in test [4] was 4.77 µM (active) throughout.

Consider `O=C(O)Cc1ccccc1Nc1c(Cl)cccc1Cl`, for which the Potency result in test [1], in [2], in test [3], in [5], in [8] and in [6] was “inactive” throughout. Further, the Potency entry in [9], in [10] and in [7] was “inactive” throughout. The max response in test [4] was 15.1% and 6.54%.

Consider `C#Cc1ccc(-c2ccccc2F)cc1`, for which the Potency entry in test [1], in [2], in [3], in [5], in test [8] and in test [6] was “inactive” each time. Further, the Potency result in test [9] and in test [7] was “inactive” in each case. Also, the max response in [4] is 5.33%.

Take `NC(=O)c1cccc([N+](=O)[O-])c1`: the Potency result in test [1], in test [2], in [3], in test [5], in test [8] and in test [6] was “inactive” throughout. The Potency result in test [9], in test [10] and in [7] was “inactive” in each case. For the same compound, the max response in [4] is -0.169%.

For the compound `c1ccsc1`, the Potency entry in [1], in [2], in [3], in [5], in [8] and in test [6] was “inactive” in each case. For the same compound, the Potency result in test [9], in test [10] and in [7] was “inactive” throughout. Also, in test [4], the max response is -2.24%.

`Cc1cc(C)c(/C=C2\C(=O)Nc3ccccc32)[nH]1`: the Potency was 9.52 µM (active) in test [1]; 10.7 µM (active) in [5]; 16.9 µM (active) in test [8]; 19 µM (active) in test [9]; 19 µM (active) in [10]. Besides, the Potency result in test [2], in test [3], in test [6] and in test [7] was “inactive” in each case. For the same compound, the max response in test [4] was -3.94%.
